Rows were chosen to be rich in hits. Some 1.6% of all compounds tested hit in one or more screens of this group.
KCNQ2 inh – blocks the rat KCNQ2 potassium channel; O88943; CHO-K1 KCNQ2, FluxOR thallium flux, 20 min; stronger effect = lower value; B-score at 10 µM; hit rate 1.1% among 310,000;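 active means fluorescence ratio B-score at most minus 3 library SDs, with starting brightness B-score within 2 library SDs, cut at about -5.5 in these data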
KCNQ2 enhance – enhances the rat KCNQ2 potassium channel; O88943; CHO-K1 KCNQ2, FluxOR thallium flux fluorescence; stronger effect = higher value; B-score at 10 µM; hit rate 0.54% among 310,000; AID 2239;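 active means fluorescence ratio B-score at least 3 SD of library B-scores, with initial fluorescence B-score within 3 of them, cut at about 5.3 in these data; same plate scores as AID 2156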;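 further: B-score of peak minus minimum over baseline fluorescence ratio after K+ and Tl+ stimulus; positive B-score means potentiation of KCNQ2 with more thallium influx and brighter signal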
Kir21 confirm – confirmation of mouse Kir2.1 potassium channel inhibitors; Tl flux remaining, % of negative control (stronger effect = lower value), % at 10 µM; hit rate 41% among 2,300; shares compounds with KCNQ2 enhance; Kir2.1-expressing cells, FluxOR thallium flux fluorescence; stronger effect = lower value;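 active means Primary-screen hit whose thallium flux fell at least 3 control SD below untreated wells in both duplicates, with normal baseline fluorescence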;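 further: 0% = blank wells without stimulus and 100% = stimulated no-compound controls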
Target sequence (P35561 whole entry, looked up): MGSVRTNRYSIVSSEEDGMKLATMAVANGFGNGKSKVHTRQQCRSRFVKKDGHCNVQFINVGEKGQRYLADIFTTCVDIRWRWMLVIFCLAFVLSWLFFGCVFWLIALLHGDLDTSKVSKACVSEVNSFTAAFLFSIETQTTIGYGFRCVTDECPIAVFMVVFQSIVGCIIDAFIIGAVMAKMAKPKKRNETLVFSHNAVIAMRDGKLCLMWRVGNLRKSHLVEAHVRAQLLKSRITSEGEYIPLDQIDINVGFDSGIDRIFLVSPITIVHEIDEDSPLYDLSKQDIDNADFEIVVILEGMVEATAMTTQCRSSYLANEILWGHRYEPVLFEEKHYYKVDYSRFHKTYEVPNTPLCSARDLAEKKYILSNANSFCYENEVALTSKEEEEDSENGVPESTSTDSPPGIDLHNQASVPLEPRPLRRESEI
HEK293 ctr – alters thallium flux in parental HEK293 cells, Kir2.1 counter-screen | shares compounds with KCNQ2 enhance | FluxOR thallium flux fluorescence; 0% = unstimulated blank wells | FluxOR signal as % of negative control (100 = no effect), % at 10 µM | hit rate 19% among 2,300 | AID 2105;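 active means dye signal at least 3 control SD above or below untreated wells in both duplicates, raw fluorescence within 3, either direction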;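 further: percent is based on the flux ratio of peak minus minimum fluorescence over baseline F0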
CHO-K1 Tl ctr – parental CHO-K1 activity in KCNQ2 potentiator counter-screen; parental CHO-K1 cells, FluxOR thallium flux fluorescence; zero = vehicle mean+3SD, 100% = vehicle-minus-blank window; hit rate 43% among 1,200; activity increase over 3SD of controls, % at 10 µM; shares compounds with KCNQ2 enhance;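 active means signal rise of at least 3 SD above the untreated control mean, in both duplicate wells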;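 further: counter screen of KCNQ2 potentiator hits so any rise reflects channel-independent effects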
KCNQ1 pot spec – selectivity of KCNQ2 potentiators: effect on human KCNQ1 | CHO KCNQ1 stable, FluxOR thallium flux fluorescence; beyond 3SD, as % of vehicle-control signal | shares compounds with KCNQ2 enhance | hit rate 28% among 1,200 | activation over 3SD threshold, % at 10 µM | AID 2283;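 active means fluorescence ratio rise of at least 3 SD of vehicle wells above their mean, in both replicate wells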;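 further: 0% = vehicle mean plus 3 SD and 100% = vehicle minus unstimulated blank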
KCNQ2 pot confirm – confirmation of rat KCNQ2 potassium channel potentiators; shares compounds with KCNQ2 enhance; CHO-KCNQ2 cells, FluxOR thallium flux fluorescence; potentiation, less the hit threshold, % at 10 µM; hit rate 68% among 1,200; AID 2287;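 active means fluorescence ratio rising 3 SD or more over the vehicle control mean in both replicates, plus primary screen hit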;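 further: peak minus minimum thallium fluorescence divided by baseline after K/Tl stimulus; 0% = vehicle mean plus 3 SD and 100% = vehicle minus unstimulated blank difference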
Kir2-1 sel – mouse Kir2.1 off-target activity of KCNQ2 potentiators. shares compounds with KCNQ2 enhance. HEK293 Kir2.1, FluxOR thallium flux fluorescence. activity over 3SD threshold, % at 10 µM. hit rate 2% among 1,200. AID 2345;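 active means fluorescence ratio rise of at least 3 SD above the vehicle-control mean, seen in both replicates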;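 further: 0% = vehicle mean plus 3 SD and 100% = vehicle minus no-stimulus blank window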
KCNQ2 W236L MoA – potentiates the retigabine-insensitive rat KCNQ2 W236L mutant channel; shares compounds with KCNQ2 enhance; CHO KCNQ2-W236L, automated patch clamp current; current increase over 3SD of negative controls (%), stronger effect = higher value, % at 25 µM; hit rate 10% among 940; AID 2558;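 active means current increase at least 3 SD of the untreated controls above them in both duplicate recordings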
* = called active by the depositor; i = inactive; / = no result shown.

SMILES	KCNQ2 inh	KCNQ2 enhance	Kir21 confirm	HEK293 ctr	others
Cc1cc(Cl)cc(C)c1OCCOCCNCc1ccccc1	i	/	14%*	i
O=C(CCN1CCCCC1)c1ccccc1	i	/	/	/
CC1=CC(C)(C)N2C(=O)C3(NCCc4c3[nH]c3ccccc43)c3cc(C)cc1c32 (stereo not given)	i	/	/	/
Oc1ccc(Nc2nc(NCC3CCCO3)c3ccccc3n2)cc1 (stereo not given)	i	/	i	i
COc1ccc(CCNC2CCc3ccccc3C2)cc1 (stereo not given)	i	2.8	40%*	i
CCn1c(C)cc(O)c(C(=O)Nc2cccc(Cl)c2)c1=O	i	1.6	/	/
Cn1c(CNc2ccc(Cl)cc2)nc2ccccc21	i	/	/	/
CN(C)CC/C=C1\c2ccc(F)cc2Sc2cc(F)c(Cl)cc21	i	/	/	/
COc1ccc(C2(C(=O)NCc3ccccc3Cl)CCOCC2)cc1OC	i	0.8	/	/
CCCNC(=O)c1ccc2c(c1)nc(C)n2-c1cccc(Cl)c1	i	/	/	/
CCCCc1ccc(NC(=O)CC(C)=O)cc1	i	1	/	/
Cc1cc(=O)n2nc(N3CCCC3C(=O)Nc3cccc(Cl)c3C)sc2n1 (stereo not given)	i	0.11	/	/
O=C(CSc1nnc(NC(=O)c2ccccc2F)s1)NCc1ccco1	i	0.78	/	/
O=C(N/N=C/c1cccs1)c1[nH]ncc1Br	i	11*	i	i	CHO-K1 Tl ctr=115*;KCNQ1 pot spec=-14;KCNQ2 pot confirm=43*;Kir2-1 sel=-33;KCNQ2 W236L MoA=i
COc1ccccc1CNC(=S)NCCc1ccccc1	i	/	/	/
CCCN(CCC)CC(O)Cn1cc(/C=C/C(=O)c2cccs2)c2ccccc21 (stereo not given)	i	/	/	/
Cc1cc(C)c(OC2(c3ccccc3)OC(=O)c3ccccc32)c(C)c1 (stereo not given)	i	/	/	/
O=C(NCC1CCN(C(=O)c2c(F)c(F)c(F)c(F)c2F)CC1)c1c(F)c(F)c(F)c(F)c1F	i	/	/	/
COc1ccc2c(c1)CCCN2C(N)=Nc1ccc(Cl)cc1	i	1.1	37%*	i
CCOc1cc(C2NC(=O)NC(c3ccccc3)=C2C(=O)c2ccccc2)c(Br)cc1OCC(=O)O (stereo not given)	i	/	/	/
CC(C)(C)c1ccccc1OCCCCCn1ccnc1	-6.1*	-6.1	39%*	i
CCCCc1nc(SCC(=O)N2CCCCC2)c2c(=O)n(C)c(=O)n(C)c2n1	i	26*	i	i	CHO-K1 Tl ctr=-16;KCNQ1 pot spec=-25;KCNQ2 pot confirm=100*;Kir2-1 sel=-43;KCNQ2 W236L MoA=i
CCC(=O)OCc1c(C(F)(F)F)nn(C)c1Sc1ccc(F)cc1	i	/	48%*	i
Cc1cc(C)n(-c2ccccc2C#N)n1	i	2.4	/	/
Cc1ccc2[nH]c3c(N4CCN(Cc5ccccc5)CC4)ncnc3c2c1	i	/	/	/
O=C(c1ccco1)N1CCN(Cc2cc(=O)c(OCc3ccc([N+](=O)[O-])cc3)co2)CC1	i	1	/	/
COC(=O)c1c(C(C)=O)c(C)n(C)c1C	i	1.4	/	/
O=c1c2ccccc2nc(SCc2nc3ccccc3s2)n1Cc1ccco1	i	/	/	/
